# Measurements from PubChem BioAssay (Tox21).
# “And” between values parts separate entries of the source, which are not always exact repeats. Equal entries are not always repeated. Inconclusive results are not listed. Where a call stands in place of a potency, no number is given. A structure can be active in one record and inactive in another. The source made the active and inactive calls. Unless noted, the call rests on the fitted dose curve; in most records, active means well fitted curve in the direction sought with a large enough effect in the repeat runs; inconclusive means weak or mixed curves; inactive means no such curve, though single readings can be large; an effect the other way counts as inactive or inconclusive.
# Columns and labels:
# [1] = qHTS RealTime-Glo MT Cell Viability Assay in HepG2 cells - 16 hour (AID 1224885); further: nearly all actives have a fitted effect of over 50% in size
# How it was run: (§1)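 Cells + NanoLuc/prosubstrate dispensed (600 cells/well) → 5 h at 37 C/5% CO2 → compounds in DMSO transferred → 40 h incubation at 37 C, luminescence read at 0, 8, 16, 24, 32, 40 h.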
# [2] = qHTS RealTime-Glo MT Cell Viability Assay in HEK293 cells - 24 hour (AID 1224886); further: nearly all actives have a fitted effect of over 50% in size; further: potency means the concentration at half of the fitted maximal effect
# How it was run: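 Tox21 10K qHTS, HEK293, 600 cells/well, RealTime-Glo reagent co-dispensed with cells; 5 h preincubation, compound by pintool, 37 C, luminescence at 0–40 h.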
# [3] = qHTS RealTime-Glo MT Cell Viability Assay in HEK293 cells - 8 hour (AID 1224887); further: nearly all actives have a fitted effect of over 50% in size; further: potency means the concentration at half of the fitted maximal effect
# How it was run: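 Real-time viability in HEK293: signal arises when living cells convert a prosubstrate for NanoLuc in the medium, so luminescence tracks viable cell number. Compound (23 nL, DMSO) added 5 h post-seeding; kinetic reads at 0–40 h, 37 C.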
# [4] = A CellTox Green Cytotoxicity Assay to monitor cytotoxicity in HEK293 cells - 16 hour (AID 1224888); further: nearly all actives have a fitted effect of over 35% in size
# How it was run: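 Cells (HEK293, 600/well) and dye reagent are dispensed together. After 5 h at 37 C, 23 nL compound is pinned in. Plates stay at 37 C for 40 h with fluorescence read at 0h, 8h, 16h, 24h, 32h and 40h.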
# [5] = qHTS RealTime-Glo MT Cell Viability Assay in HepG2 cells - 0 hour (AID 1224889); further: nearly all actives have a fitted effect of over 50% in size
# How it was run: as §1
# [6] = A CellTox Green Cytotoxicity Assay to monitor cytotoxicity in HepG2 cells - 8 hour (AID 1224890); further: nearly all actives have a fitted effect of over 45% in size
# How it was run: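 Cells and non-lytic dye reagent are dispensed together (600 HepG2 cells/well) and incubated 5 h before DMSO compound transfer. Kinetic fluorescence is then recorded in the same wells during 40 h at 37 C.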
# [7] = qHTS assay to identify small molecule antagonists of the estrogen receptor alpha (ER-alpha) signaling pathway using the BG1 cell line in the presence of 0.1 nM 17-beta-estradiol - cell viability counter screen (AID 1259241); further: nearly all actives have a fitted effect of over 40% in size
# How it was run: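 Cells were plated and left 24 hr, compounds in DMSO were pinned in, 17beta-estradiol was added to 0.1 nM final, and after 22 hr CellTiter-Fluor reagent was added for 30 min before fluorescence was read.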
# [8] = qHTS assay to identify small molecule antagonists of the androgen receptor (AR) signaling pathway using the MDA cell line in the presence of 0.5 nM R1881 - cell viability counter screen (AID 1259242); further: nearly all actives have a fitted effect of over 45% in size
# How it was run: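 Steps: plate MDA-kb2 cells, rest 5 hr at 37C without CO2; pin in compounds in DMSO; add R1881 to 0.5 nM final; incubate 16 hr; add CellTiter-Fluor, 30 min; read fluorescence.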
# [9] = target: Estrogen receptor (Homo sapiens) (UniProt P03372); test: qHTS assay to identify small molecule antagonists of the estrogen receptor alpha (ER-alpha) signaling pathway using the BG1 cell line in the presence of 0.1 nM 17-beta-estradiol (AID 1259244); further: nearly all actives have a fitted effect of over 50% in size; further: potency means the concentration at half of the fitted maximal effect
# How it was run: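 Antagonist mode: compounds in DMSO are pinned onto VM7Luc4E2 reporter cells, 0.1 nM final 17beta-estradiol is added, and after 22 h at 37C luciferase luminescence is measured with ONE-Glo.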
# [10] = qHTS assay to identify small molecule HDAC inhibitors (AID 1259364); further: potency means the concentration at half of the fitted maximal effect;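 further: wild-type HCT-116 cells with endogenous class I/II HDAC activity; nearly all actives have a fitted effect of over 45% in size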
# How it was run: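 Cells (HCT-116, wild type) are seeded at 1,500 per well, incubated overnight, treated with compound in DMSO for 2 hr, then developed with HDAC-Glo I/II reagent for 30 min at room temperature.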
# [11] = qHTS assay to identify small molecule HDAC inhibitors - cell viability counter screen (AID 1259365)
# How it was run: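 Counter screen in wild-type HCT-116 cells: compounds dissolved in DMSO are pin-transferred onto overnight-plated cells and left 2hr at 37C. ATP-based CellTiter-Glo luminescence then measures viable cells.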
# [12] = qHTS assay to identify small molecule agonists of the sonic hedgehog signaling (Shh) pathway - cell viability counter screen (AID 1259366); further: nearly all actives have a fitted effect of over 50% in size
# How it was run: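 Cells are plated at 2,000 per well and left 4hr at 37C, 5% CO2 before compound addition. After 23hr of treatment, CellTiter-Fluor reagent is added for 1hr at 37C and fluorescence is measured.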
# [13] = qHTS assay to identify small molecule antagonists of the sonic hedgehog signaling (Shh) pathway - cell viability counter screen (AID 1259367); further: nearly all actives have a fitted effect of over 55% in size; further: potency means the concentration at half of the fitted maximal effect
# How it was run: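 Conditioned medium drove Shh signaling in 3T3 Gli1-Luc cells exposed to compounds at 37C and 5% CO2. Viability was determined from CellTiter-Fluor fluorescence, with reagent incubated 1 hr after 23 hr of treatment.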
# [14] = qHTS assay to identify small molecule agonists of the sonic hedgehog signaling (Shh) pathway (AID 1259368; calls by dose curve;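 further: NIH/3T3-derived 3T3Gli1-Luc cells carrying a stable Gli1-driven firefly luciferase reporter; series mostly up to about 92 µM; nearly all actives have a fitted effect of over 15% in size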)
# How it was run: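 Cells of a mouse NIH/3T3 clone stably expressing luciferase under the Gli1 transcriptional response element are exposed to test chemicals for 24 hr at 37 C. Pathway activation is detected as a rise in luminescence.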
# [15] = qHTS assay to identify small molecule antagonists of the sonic hedgehog signaling (Shh) pathway (AID 1259369; calls by dose curve; further: nearly all actives have a fitted effect of over 45% in size; further: potency means the concentration at half of the fitted maximal effect)
# How it was run: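 Cells are plated and held 4hr at 37 C, compounds (DMSO) are pinned in, conditioned medium is added to stimulate the pathway, and after 24hr luciferase reagent is added for 30min before luminescence is read.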
# [16] = qHTS assay to identify small molecule agonists of the androgen receptor (AR) signaling pathway in the presence of an antagonist - cell viability counter screen (AID 1259379); further: nearly all actives have a fitted effect of over 25% in size; further: potency means the concentration at half of the fitted maximal effect
# How it was run: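 Cytotoxicity is assessed by CellTiter-Fluor in MDA-kb2 cells carrying an MMTV-driven luciferase reporter. Cells receive 3.0uM nilutamide plus compounds at 15 concentrations and incubate 16 hr at 37C without CO2 before fluorescence reading.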
# [17] = qHTS assay to identify small molecule agonists of the estrogen receptor beta (ER-beta) signaling pathway - cell viability counter screen (AID 1259380); further: nearly all actives have a fitted effect of over 30% in size; further: potency means the concentration at half of the fitted maximal effect
# How it was run: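 Cytotoxicity is measured in parallel with the reporter screen: after 16 hr compound exposure at 37C and a 2 hr LiveBLAzer step, CellTiter-Glo is added to the same ER-beta-UAS-bla HEK293T wells and luminescence read after 30 min.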
# [18] = target: Estrogen receptor beta (Homo sapiens) (UniProt Q92731); test: qHTS assay to identify small molecule agonists of the estrogen receptor beta (ER-beta) signaling pathway (AID 1259377; active means well fitted activation curve with a large enough effect in the signal ratio in the repeat runs, not every such curve was filed as active; the % refers to the signal ratio)
# How it was run: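 Agonist mode cell assay in GripTite HEK293T cells expressing an ER-beta fusion that drives beta-lactamase from an Upstream Activator Sequence; 16 hr compound exposure at 37C, then 2 h LiveBLAzer B/G FRET substrate at room temperature, fluorescence read-out.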
# [19] = target: Estrogen receptor beta (Homo sapiens) (UniProt Q92731); test: qHTS assay to identify small molecule antagonists of the estrogen receptor beta (ER-beta) signaling pathway (AID 1259378; active means well fitted inhibition curve with a large enough effect in the signal ratio in the repeat runs, not every such curve was filed as active; the % refers to the signal ratio)
# How it was run: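 ER-beta-UAS-bla HEK293T (GripTite) cells in 2% charcoal-stripped FBS medium were preincubated 6 hr at 37C, dosed with compound, then stimulated with 1 nM E2 (final) for 16 hr; beta-lactamase reporter read by B/G FRET fluorescence after 2 hr substrate loading.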
# [20] = qHTS assay to identify small molecule phospholipidosis (PLD) inducers (AID 1259344; active means well fitted curve in the direction sought with a large enough effect; an effect the other way counts as inactive or inconclusive)
# How it was run: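 After 4 h attachment on collagen I, HepG2 cells were dosed with compound alongside LipidTOX Red, kept 24 h at 37 C, fixed, and imaged for lamellar phospholipid pits.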
# Chain of Estrogen receptor (Homo sapiens) (P03372 whole entry, looked up): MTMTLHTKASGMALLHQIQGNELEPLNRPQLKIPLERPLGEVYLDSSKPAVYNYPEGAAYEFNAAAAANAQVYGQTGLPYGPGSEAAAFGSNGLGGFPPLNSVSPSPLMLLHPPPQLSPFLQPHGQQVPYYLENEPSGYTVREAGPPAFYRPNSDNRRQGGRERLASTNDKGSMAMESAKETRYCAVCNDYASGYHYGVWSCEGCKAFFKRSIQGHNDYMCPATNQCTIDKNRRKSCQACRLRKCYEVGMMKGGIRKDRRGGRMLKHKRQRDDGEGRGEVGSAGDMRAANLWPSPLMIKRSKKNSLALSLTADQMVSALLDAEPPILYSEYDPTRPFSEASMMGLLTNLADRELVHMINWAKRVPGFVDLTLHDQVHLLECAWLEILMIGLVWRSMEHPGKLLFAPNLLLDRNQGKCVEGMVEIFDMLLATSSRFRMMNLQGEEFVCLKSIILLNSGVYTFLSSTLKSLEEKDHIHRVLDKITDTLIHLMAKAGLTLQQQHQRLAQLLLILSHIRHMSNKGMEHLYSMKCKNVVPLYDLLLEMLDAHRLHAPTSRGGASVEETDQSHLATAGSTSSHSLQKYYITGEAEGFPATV
# Chain of Estrogen receptor beta (Homo sapiens) (Q92731 whole entry, looked up, the tested form may be a part): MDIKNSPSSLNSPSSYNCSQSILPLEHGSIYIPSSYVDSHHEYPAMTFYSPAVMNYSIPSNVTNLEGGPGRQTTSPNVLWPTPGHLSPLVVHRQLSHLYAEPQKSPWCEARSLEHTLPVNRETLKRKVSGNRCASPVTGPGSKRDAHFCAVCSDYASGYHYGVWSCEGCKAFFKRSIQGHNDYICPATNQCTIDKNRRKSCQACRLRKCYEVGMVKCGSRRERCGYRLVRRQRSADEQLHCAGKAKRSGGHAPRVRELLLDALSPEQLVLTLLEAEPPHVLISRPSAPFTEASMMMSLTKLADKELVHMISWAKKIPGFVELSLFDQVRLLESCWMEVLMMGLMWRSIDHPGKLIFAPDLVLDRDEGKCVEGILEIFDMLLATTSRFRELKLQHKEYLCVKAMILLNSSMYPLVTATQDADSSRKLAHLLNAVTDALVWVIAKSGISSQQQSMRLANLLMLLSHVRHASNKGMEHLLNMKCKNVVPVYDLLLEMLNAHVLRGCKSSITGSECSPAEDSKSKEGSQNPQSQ
Structure (SMILES),outcome [1],Potency [2],Potency [3],outcome [4],Potency [5],Potency [6],Potency [7],outcome [8],Potency [9],Potency [10],outcome [11],Potency [12],Potency [13],outcome [14],Potency [15],Potency [16],Potency [17],Potency [18],Potency [19],outcome [20]
COc1ccc(Nc2ccccc2)c(C)c1,inactive,inactive,inactive,inactive,inactive,inactive,inactive,inactive,inactive,inactive,inactive,inactive,inactive,inactive,inactive,inactive,inactive,–,–,–
FC(F)(F)c1ccc(Cl)c(Cl)c1,inactive,inactive,inactive,inactive,inactive,inactive,inactive,inactive,inactive,inactive,inactive,inactive,inactive,inactive,inactive,inactive,inactive,inactive,inactive,–
O=C(O)CCCCCCCCCCC(=O)O,inactive,inactive,inactive,inactive,inactive,inactive,inactive,inactive,inactive,21.9 µM (active) and 21.7 µM (active),inactive,inactive,inactive,inactive,inactive,inactive,inactive,–,–,–
CCCCCOC(C)=O,inactive,inactive,inactive,inactive,inactive,inactive,inactive,inactive,inactive,inactive,inactive,inactive,inactive,inactive,inactive and 27.3 µM (active),inactive,inactive,–,–,–
c1c[nH]cn1,inactive,inactive,inactive,inactive,inactive,inactive,inactive,inactive,inactive,inactive,inactive,inactive,inactive,inactive,inactive,inactive,inactive,inactive,inactive,–
N[C@@H](Cc1cc(I)c(Oc2cc(I)c(O)c(I)c2)c(I)c1)C(=O)O,inactive,inactive,inactive,inactive,inactive,inactive,inactive,inactive,–,inactive,inactive,inactive,inactive,–,inactive,inactive,inactive,inactive,inactive,inactive
CC1=C(C)S(=O)(=O)CCS1(=O)=O,inactive,inactive,inactive,inactive,inactive,inactive,inactive,inactive,inactive,inactive,inactive,inactive,inactive,inactive,21.3 µM (active) and 38.6 µM (active),inactive,inactive,inactive,inactive,–
CCCCOC(=O)COc1ccc(Cl)cc1Cl,inactive,inactive,inactive,inactive,inactive,inactive,inactive,inactive,–,inactive,inactive,inactive,inactive,–,inactive,inactive,inactive,–,–,–
CC1CCC2CC1C2(C)C (stereo not drawn),inactive,inactive,inactive,inactive,inactive,inactive,inactive,inactive,–,inactive,inactive,inactive,inactive,–,inactive,inactive,inactive,inactive,inactive,–
CCCCCC1=CCCC1=O,inactive,inactive,inactive,inactive,–,inactive,inactive,inactive,inactive,inactive,inactive,inactive,inactive,inactive,inactive,inactive,inactive,inactive,inactive,–
C=CCOC(=O)c1ccccc1C(=O)OCC=C,inactive,inactive,inactive,inactive,–,inactive,inactive,inactive,inactive,inactive,inactive,inactive,inactive,inactive,inactive,inactive,inactive,–,–,–
CCCCC(CC)CO (stereo not drawn),inactive,inactive,inactive,inactive,inactive,inactive,inactive,inactive,–,inactive,inactive,inactive,inactive,–,inactive,inactive,inactive,inactive,inactive,–
COCCCOc1ccnc(CS(=O)c2nc3ccccc3[nH]2)c1C (stereo not drawn),inactive,10.9 µM (active) and inactive,19.4 µM (active) and inactive,inactive,–,inactive,inactive,inactive,–,30.5 µM (active) and inactive,inactive,inactive,inactive,–,inactive,48.4 µM (active) and inactive,inactive,inactive,inactive,inactive
C=C(C)C(=O)Nc1ccc(Cl)c(Cl)c1,inactive,19.7 µM (active) and 21.8 µM (active),–,inactive,–,inactive,inactive,inactive,69.3 µM (active),inactive,inactive,inactive,inactive,–,17.4 µM (active) and 43.1 µM (active),inactive,55 µM (active) and 54.3 µM (active),inactive,inactive,–
O=S1(=O)CC=CC1,inactive,inactive,inactive,inactive,–,inactive,inactive,inactive,inactive,inactive,inactive,inactive,46.9 µM (active) and inactive,inactive,6.62 µM (active) and inactive,inactive,inactive,inactive,inactive,–
CC(C)c1ccc(S(=O)(=O)O)cc1,inactive,inactive,inactive,inactive,–,inactive,inactive,inactive,inactive,inactive,inactive,inactive,inactive,inactive,inactive,inactive,inactive,inactive,inactive,–
